USP28 block = human USP28 deubiquitinase inhibition | purified USP28, Ub-rhodamine cleavage fluorescence, 30 min | inhibition, % at 25 µM | hit rate 3% among 47,000 | Q96RU2 | AID 1645857
USP30 inh = inhibitors of human USP30 deubiquitinase. hit rate 5.3% among 47,000. purified USP30, Ub-rhodamine cleavage fluorescence. inhibition, % at 25 µM
USP8 block = human USP8 deubiquitinase inhibition; P40818; purified USP8, Ub-rhodamine cleavage fluorescence, 30 min; inhibition, % at 20 µM; hit rate 4.2% among 47,000; AID 1645853
USP17 block = human USP17-like deubiquitinase inhibition; inhibition, % at 50 µM; hit rate 6.5% among 47,000; A8MUK1; purified USP17, Ub-rhodamine cleavage fluorescence, 3 h; AID 1645855
* = called active by the depositor; i = inactive; . = no result shown. Sampled rows, rich in hits. Any-hit rate of the full collection: about 14%. Cut-off read from the data, not from the text of the source: active = inhibition above about 30%; inactive = the rest.

SMILES	USP28 block	USP30 inh	USP8 block	USP17 block
Nc1ncc(-c2ccccc2)c(C2CCCCN2C(=O)c2ccncc2)n1 (stereo not given)	-5.4	-4.0	-4.0	-5.9
Cc1cc(=O)[nH]c2cc(-c3ccccc3)nn12	3.4	38.5*	2.8	11.3
O=C(c1nc(-c2ccc(N3CCCCC3)nc2)no1)N1CCCCCC1	2.6	6.6	-2.0	0.4
O=C(Nc1cnc(-c2cccnc2)nc1)C1CCC1	7.9	19.0	22.9	10.4
Cc1ccccc1[C@H]1C[C@@H](O)[C@@H](O)[C@@H]1NC(=O)C1CCC1	4.9	11.3	8.7	14.4
CC1(C)CC(=O)C2=C(C1)Nc1ccccc1N(C(=O)C(F)(F)F)C2c1cccs1 (stereo not given)	9.9	-37.5	89.1*	64.1*
O=C(c1csc2ccccc12)N1CCN(c2ccc(Cl)c(Cl)c2)CC1	5.6	32.6*	5.6	1.3
COc1ccccc1NC(=O)Cc1csc2nc(-c3ccccc3)cn12	.	.	1.9	-9.1
COc1cc(CN(C(=O)c2oc3cc(C)ccc3c2C)c2ccccn2)cc(OC)c1OC	11.3	-10.0	31.5*	16.8
CCCn1c2ccccc2n2c(C(C)=O)c(-c3ccccc3)nc12	20.7	17.2	2.7	12.7
O=C(Cn1cnc(-c2noc(-c3cccnc3)n2)c1)N1CCN(c2ccc(F)cc2)CC1	3.5	6.6	7.4	0.0
Cc1nc(-c2ccccn2)sc1C(=O)Nc1cccc(C(F)(F)F)c1	-5.4	-5.4	-15.4	0.9
Cc1ccc(-c2nc3ccccc3c(=O)n2CN2CCOCC2)cc1	-2.2	18.3	1.3	6.0
Cc1ccccc1NC(=O)c1ncn2c1CN(C)S(=O)(=O)c1ccccc1-2	0.1	8.6	-35.7	-4.6
COc1ccc(NS(=O)(=O)c2cc(NC(=O)c3cccnc3)ccc2N2CCOCC2)cc1	2.2	-0.2	13.6	-1.3
Cc1csc(-c2[nH]ncc2-c2ccsc2)n1	34.2*	23.5	24.3	13.4
CC(=O)Nc1ccc(S(=O)(=O)N2CCCC(C(=O)NCCc3ccccc3)C2)cc1 (stereo not given)	-9.5	-7.5	-11.6	1.0
CCOC(=O)c1ccc2nc(NC(=O)Cc3cccc4ccccc34)sc2c1	9.1	36.3*	16.1	11.5
Cc1ccc(C(=O)c2cn(CC(=O)Nc3ccc(Cl)cc3)c3ccc(F)cc3c2=O)cc1	-60.5	-219.3	60.4*	-25.7
CCOc1ccc2c(c1)c(=O)c(C(=O)c1ccc(F)cc1)cn2CC(=O)Nc1ccc(F)cc1	.	.	72.1*	41.3*
CCOC(=O)N1CCN(C(=O)c2ccc3c(=O)n(CCOC)c(=O)[nH]c3c2)CC1	-2.8	4.4	0.1	-10.6
O=C(c1cccc(-c2noc(-c3ccc(F)cc3)n2)c1)N1CCCC1	-2.4	14.8	2.6	0.0
O=C(OCc1nc2ccccc2s1)c1ccccc1-c1nc2ccccc2s1	14.0	5.8	3.3	6.1
Cc1cccc(C(=O)Nc2cc3c4c(c2)CC(=O)N4CCC3)c1	36.9*	-22.3	38.9*	-4.9
Cc1ccccc1CS(=O)(=O)Cc1ccc(C(=O)NCCN2CCCC2)o1	-15.1	-38.7	-3.8	25.1
SMILES	USP28 block	USP30 inh	USP8 block	USP17 block
O=C1COC2(CCN(C(=O)N3CCCC3)CC2)CN1Cc1ccccc1	24.5	33.6*	-204.9	-24.4
O=C(Nc1ccc(N2CCN(C3CCCCC3)C2=O)nc1)c1cccnc1	1.9	-0.1	-57.8	-8.9
O=C(O)c1cccc(NC(=O)C2c3ccccc3Oc3ccccc32)c1	0.3	-12.3	-15.0	-0.6
Cc1ccc2[nH]c(=O)c(CN(CC3CCCO3)S(=O)(=O)c3ccccc3)cc2c1 (stereo not given)	14.9	36.5*	-72.8	52.9*
Cc1cc(C)cc(OCc2cc(=O)n3c(C)csc3n2)c1	2.4	6.7	10.8	13.6
COc1ccc(OC)c(-c2cn3ccn(-c4ccc(F)c(Cl)c4)c(=O)c3n2)c1	16.9	19.0	94.2*	38.7*
O=C(NCc1ccnc(-n2cccn2)c1)c1ccccn1	-8.8	-5.4	1.3	-20.2
Cc1nn(-c2nc3ccccc3[nH]2)c2c1C(c1ccccc1Cl)CC(=O)N2 (stereo not given)	-0.3	0.5	51.5*	-0.7
O=C(c1cccc(Cl)c1)N1CCC2(CC1)CN(Cc1cccnc1)CC21CCNC1=O (stereo not given)	-1.8	-16.3	-55.5	-12.6
COc1ccc(OCC(=O)Nc2ccc3c(c2)CCC(=O)N3Cc2ccccc2)cc1	14.4	32.4*	0.8	12.6
CN(C)C(=O)[C@H]1CCS(=O)(=O)[C@@H]2CN(Cc3ccccc3)C[C@H]12	-6.3	-14.5	-6.0	0.1
CCC1CCCCN1C(=O)c1cc2c(=O)n3ccccc3nc2n1Cc1ccccc1 (stereo not given)	15.2	30.5*	9.2	9.3
COc1ccc(-c2csc(-c3nnn(-c4cc(OC)cc(OC)c4)c3N)n2)cc1	-5.8	-29.2	-4.0	-15.0
O=C(c1ccc(Br)o1)N(Cc1ccccc1Cl)c1ccccn1	30.6*	20.9	-11.6	18.2
CCN1C[C@H]2CCN(C(=O)c3ccncc3)CC[C@H]2S1(=O)=O	-8.3	-0.1	-28.3	-5.2
COCC(C)Nc1ncc(-c2cnccn2)c(-c2ccc(C)s2)n1 (stereo not given)	12.0	24.9	3.4	63.5*
O=C(Nc1ccccc1N1CCOCC1)c1ccc(S(=O)(=O)N2CCOCC2)cc1	4.6	14.8	-50.2	-10.8
Cc1csc(NC(=O)c2c[nH]c3ccccc3c2=O)n1	-1.4	-47.8	7.3	-8.7
CN1C[C@@]23CN(C(=O)c4ccccn4)C[C@@H](C[C@@H]2S1(=O)=O)O3	2.0	9.2	12.6	2.1
COc1ccc(-c2ocnc2C(=O)Nc2cccc(C)c2C)cc1	-1.8	-0.8	3.0	5.4
COc1cccc(C2c3[nH]c4ccccc4c3C[C@@H]3C(=O)N(CCCN4CCOCC4)CC(=O)N23)c1 (stereo not given in full)	-12.3	36.7*	-27.2	-16.8
O=C(NCc1ccc(Cl)cc1)c1cc2c(s1)-c1ccccc1OC2	25.3	54.7*	73.6*	87.5*
COc1ccc(-c2cn3c(-c4ccccc4)c(-c4ccccc4)nc3n2-c2ccccc2)cc1	17.5	37.1*	80.4*	47.7*
CCc1nc(-c2cccc(NC(=O)C3CC(=O)N(c4ccc(C)cc4)C3)c2)no1 (stereo not given)	5.4	25.2	29.4	18.5
CCOC(=O)c1cnc2nc(-c3ccc(OC)cc3)[nH]n2c1=O	-2.8	8.5	10.8	16.8
COc1ccc(Cl)cc1NC(=O)c1nc(-c2cn(-c3ccccc3)nn2)no1	10.4	13.8	98.7*	16.1
COc1cccc(C(=O)Nc2cc3c4c(c2)CC(=O)N4CCC3)c1	33.0*	-18.3	65.1*	16.8
Cc1nn(Cc2c(Cl)cccc2Cl)c(C)c1NC(=O)c1noc2c1CCCC2	13.7	0.3	0.9	-1.5
N#Cc1cccc(NC(=O)Cn2cccc2-c2nc(-c3ccccc3)no2)c1	17.3	13.1	31.0*	31.0*

High-throughput results as filed in PubChem.
